DAGLB inh: blocks human DAGLB lipase activity; 0.059% of 340,000 active; inhibition, % at 5.17 µM; HEK293T DAGLB membrane lysate, EnzChek fluorogenic substrate; in the data active = inhibition above about 34%;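 also: 0% = enzyme with vehicle and 100% = wells lacking enzyme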
ARNT TACC3 PPI: disrupts binding between human ARNT and TACC3; Q9Y6A5; AlphaScreen His-ARNT PAS-B/GST-TACC3 binding, luminescence; TACC3 fragment carries E629A point mutation; inhibition, % at 9.99 µM; 0.66% of 390,000 active; AID 623870;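 active = mean inhibition of replicates at least 50% and at least half of replicates each reaching 50%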;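 also: 0% = complete ARNT plus TACC3 wells and 100% = ARNT alone without TACC3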
sPLA2-III inh: Inhibits HGIII-sPLA2 liposome hydrolysis, primary screen; Q9NZ20; AID 743126; 0.56% of 370,000 active; inhibition, % at 12.2 µM; QFRET BODIPY PC-A2 liposome hydrolysis, fluorescence;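 active = inhibition above mean plus 3 SD of compounds lying within the high and low control bounds, cut at about 19% in these data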;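 also: 0% = median of test compound wells and 100% = no enzyme DMSO wells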
NadD inh: inhibitors of Staphylococcus aureus NadD | inhibition, % at 20 µM | AID 602399 | 0.78% of 360,000 active | purified NadD enzyme, colorimetric absorbance read-out; in the data active = inhibition above about 26%
Neddylation inh: blocks human cullin neddylation; TR-FRET cullin neddylation, biochemical; inhibition, % at 25 µM; P61081+Q13564; 0.58% of 360,000 active; AID 651699; in the data active = inhibition above about 36%
Target sequence (P61081 whole entry, looked up): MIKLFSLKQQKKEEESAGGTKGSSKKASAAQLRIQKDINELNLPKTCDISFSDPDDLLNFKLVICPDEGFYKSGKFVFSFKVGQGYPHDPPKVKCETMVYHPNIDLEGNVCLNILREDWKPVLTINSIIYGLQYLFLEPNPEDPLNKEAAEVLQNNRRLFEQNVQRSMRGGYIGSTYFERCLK
Target sequence (Q13564 whole entry, looked up): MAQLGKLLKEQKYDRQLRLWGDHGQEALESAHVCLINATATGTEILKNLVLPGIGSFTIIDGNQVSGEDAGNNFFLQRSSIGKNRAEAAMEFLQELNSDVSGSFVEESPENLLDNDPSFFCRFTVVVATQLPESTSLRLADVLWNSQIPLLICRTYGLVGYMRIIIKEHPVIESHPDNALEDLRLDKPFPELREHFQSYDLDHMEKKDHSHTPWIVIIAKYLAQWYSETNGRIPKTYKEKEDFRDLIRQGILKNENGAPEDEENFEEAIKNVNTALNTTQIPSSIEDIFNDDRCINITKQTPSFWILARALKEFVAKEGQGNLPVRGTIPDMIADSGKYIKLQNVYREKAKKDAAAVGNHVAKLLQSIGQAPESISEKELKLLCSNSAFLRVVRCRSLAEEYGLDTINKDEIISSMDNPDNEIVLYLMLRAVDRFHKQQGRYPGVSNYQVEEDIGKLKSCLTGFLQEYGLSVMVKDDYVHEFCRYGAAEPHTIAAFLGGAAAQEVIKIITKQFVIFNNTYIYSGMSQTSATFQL
ARNT Alpha ctr-1: interferes with AlphaScreen signal, flagging false ARNT-TACC3 hits. 50% of 1,200 active. AC50, µM (top dose mostly 68 µM), for inactives: at the top dose activity change, negative = signal decrease. His-ARNT PASB-GST AlphaScreen artifact counter-screen, luminescence. shares compounds with ARNT TACC3 PPI;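 active = every separate test run was called active for a drop in luminescence, with AC50 within twice the top valid dose, actives reach about 71 µM in these data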
ARNT Alpha ctr-2: AlphaScreen artifact flagged for ARNT-TACC3 inhibitors; shares compounds with ARNT TACC3 PPI; Dual-tagged His-ARNT PASB-GST AlphaScreen artifact counter-screen; AC50, µM; 70% of 45 active;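 active = luminescence drop, with half-maximal potency fitted within twice the sample's top valid dose, cut at about 70 µM in these data; inactive = the rest, including signal moving the wrong way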
Neddyl conf: cullin neddylation inhibition, confirmation | TR-FRET cullin neddylation biochemical assay | 13% of 1,800 active | calls only at 25 µM | shares compounds with Neddylation inh | AID 652217; in the data active = inhibition above about 40%;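 also: neddylation substrate is the cullin 1 ring ligase complex with SKP2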
sPLA2 confirm: human GIII-sPLA2 inhibition, confirmation; shares compounds with sPLA2-III inh; recombinant hGIII-sPLA2, BODIPY PC-A2 QFRET fluorescence; inhibition, % at 12.2 µM; 34% of 2,000 active;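 active = mean inhibition across triplicates above the hit cutoff set in the earlier primary screen, cut at about 19% in these data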;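 also: 0% = enzyme with DMSO and 100% = DMSO wells lacking enzyme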
BODIPY interf: 535nm fluorescence interference, HGIII-sPLA2 counter-screen. AID 743282. shares compounds with sPLA2-III inh. BODIPY FL product fluorescence interference, QFRET. inhibition, % at 12.2 µM. 8.5% of 2,000 active;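 active = average inhibition above the solvent-only control mean plus 3 SD, cut at about 6% in these data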;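 also: 0% = DMSO with substrate plus product and 100% = DMSO with substrate alone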
Numbers without * were called inactive; i = inactive; . = no result shown; + = active, no number; [ ] = dose if it differs, or a comment. The list is not random: actives were taken first. Their share in the collection is about 2%.

SMILES | DAGLB inh | ARNT TACC3 PPI | sPLA2-III inh | NadD inh | Neddylation inh | Neddyl conf | others
COc1ccc(Cc2nnc(N/N=C(\C)c3ccccc3)[nH]c2=O)cc1OC | 3 | 47* | 12 | -3 | -2 | . | ARNT Alpha ctr-1=-14%
CC(C)NC(=O)Nc1ccc2c(c1)C(=O)N([C@H](C)CO)C[C@@H](C)[C@@H](CN(C)C(=O)Nc1ccccc1)OCCCC[C@@H](C)O2 | . | 66* | . | . | . | . | ARNT Alpha ctr-1=-3%[38 µM]
CC=Cc1ccc2n(c1=O)C[C@H]1[C@H](CO)[C@@H](C(=O)N3CCc4ccccc4C3)[C@@H]2N1Cc1ccncc1 (mixture of isomers) | . | -3 | . | . | . | .
CC1CCCC(C)N1/N=C/c1ccc([N+](=O)[O-])cc1 (configuration not stated) | -2 | 51* | 1 | -1 | -34 | . | ARNT Alpha ctr-1=24µM*
C[C@H]1CN([C@@H](C)CO)C(=O)c2cccc(NS(=O)(=O)c3ccc(Cl)cc3)c2O[C@@H]1CN(C)Cc1ccccc1 | . | -13 | . | . | . | .
CCCc1cn(CC[C@H]2CC[C@@H](NS(=O)(=O)c3ccccc3Cl)[C@H](CO)O2)nn1 | . | -14 | . | . | . | .
CN(Cc1ccccc1)C(=O)c1[nH]cnc1C(=O)Nc1nccs1 | 3 | 55* | 4 | 4 | -10 | . | ARNT Alpha ctr-1=-30%
Oc1c(C(Nc2ccccn2)c2cccnc2)cc(Cl)c2cccnc12 (configuration not stated) | 8 | 57* | 22* | 24 | 17 | . | ARNT Alpha ctr-1=15µM*;sPLA2 confirm=22*;BODIPY interf=-12
S=c1[nH]nc(-c2ccccc2)c2ccccc12 | -3 | 2 | 20* | -1 | -179 | . | sPLA2 confirm=25*;BODIPY interf=-3
N#CC1=C(N)N(c2ccc(Br)cc2)C2=C(C(=O)CCC2)C1c1cccnc1 (configuration not stated) | 3 | 3 | -1 | 10 | 42* | i
Cc1ccnc2nc(C(=O)Nc3nc(-c4ccccn4)cs3)nn12 | 0 | 66* | 3 | 6 | -6 | . | ARNT Alpha ctr-1=14µM*
Cc1cccc(NC(=O)Cn2c(O)c(N=NC(=O)c3ccccc3O)c3ccccc32)c1 | 19 | -7 | 6 | 35* | -12 | .
O=S(=O)(c1ccc(F)cc1)N1CC[C@@H]2[C@@H](CO)Nc3ccc(Br)cc3[C@@H]21 | . | 1 | . | . | . | .
O=C(NC1CCCC1)N[C@@H]1CC[C@@H](CC(=O)N2CCOCC2)O[C@H]1CO | . | 0 | . | . | . | .
O/N=C/c1ccc2ccccc2n1 | 0 | 1 | -7 | -5 | -8 | .
Oc1cccc(CN2CCOCC2)c1O | 3 | 15* | -6 | 6 | -17 | . | ARNT Alpha ctr-1=-1%
CCCCNC(=O)c1cc2c(C)cc(C)cc2[nH]1 | -3 | -2 | -6 | -4 | 44* | i
N#CC1=C(N)Oc2c(ccc3cccnc23)C1c1cccnc1 (configuration not stated) | 1 | 55* | -4 | 9 | 48* | i | ARNT Alpha ctr-1=41µM*
COC(=O)C[C@@H]1CC[C@@H]2[C@H](COc3ccc(NC(=O)Nc4ccc(C#N)cc4)cc3C(=O)N2C)O1 | . | -16 | . | . | . | .
O=C(C[C@@H]1CC[C@@H](NC(=O)Nc2ccc(F)cc2)[C@@H](CO)O1)NCc1cccc(F)c1 | . | -8 | . | . | . | .
O=C(COC(=O)c1ccc([N+](=O)[O-])o1)Nc1ccc(N2CCOCC2)cc1 | -3 | 5 | 8 | -2 | -55 | .
COc1cccc(S(=O)(=O)Nc2ccc3c(c2)[C@@H]2C[C@@H](CC(=O)NCc4ccccc4F)O[C@H](CO)[C@@H]2O3)c1 | . | 2 | . | . | . | .
CC(C)NC(=O)N(C)C[C@@H]1OCCCC[C@@H](C)Oc2ccc(N(C)C)cc2C(=O)N([C@@H](C)CO)C[C@H]1C | . | 30 | . | . | . | .
O=C(Nc1ccc(C(F)(F)F)cc1)N[C@H]1C=C[C@@H](CC(=O)N2CCCCC2)O[C@H]1CO | . | 0 | . | . | . | .
C/C(=N\NC(=O)c1ccccc1O)C1C(=O)c2ccccc2C1=O | 24 | 12 | -10 | 3 | -21 | .
SMILES | DAGLB inh | ARNT TACC3 PPI | sPLA2-III inh | NadD inh | Neddylation inh | Neddyl conf | others
C[C@@H]1CN([C@@H](C)CO)C(=O)c2cc(-c3cccc(F)c3)cnc2O[C@H]1CN(C)Cc1cccnc1 | . | -3 | . | . | . | .
CCOC(=O)N1CCN(C(=O)CSc2ccc3nnc(-c4ccccn4)n3n2)CC1 | -2 | 42* | 0 | 0 | 44* | i | ARNT Alpha ctr-1=2%
O=C(NNC(=O)c1ccc2ccccc2c1O)NC1CCCCC1 | 5 | -3 | 26* | -12 | 41* | i | sPLA2 confirm=18;BODIPY interf=1
CN1CCN(CC(O)COc2ccc(OCC(O)CN3CCN(C)CC3)cc2)CC1 (configuration not stated) | 2 | -6 | 0 | 7 | 8 | .
COP(=O)(OC)C(Cc1ccccc1)NC(=O)CNC(=O)OCc1ccccc1 (configuration not stated) | . | . | -1 | . | . | .
Cc1c2ccccc2nc2ccccc12 | 10 | 2 | -3 | 1 | 50* | i
O=C(Nc1nc(-c2ccccn2)cs1)c1ccco1 | -3 | 59* | 20* | 1 | 3 | . | ARNT Alpha ctr-1=26µM*;ARNT Alpha ctr-2=9.8*;sPLA2 confirm=2;BODIPY interf=-1
Cc1cccc(NS(=O)(=O)c2ccccc2)n1 | -2 | 4 | 5 | 2 | 42* | i
O=C(NCCCN1CCCC1=O)c1ccc(CNS(=O)(=O)c2ccc(F)cc2)cc1 | 1 | -6 | 72* | 1 | 0 | . | sPLA2 confirm=-1;BODIPY interf=-10
O=C(COC(=O)c1ccc([N+](=O)[O-])o1)Nc1ccc(F)cc1 | -1 | + | -3 | -3 | -55 | . | ARNT Alpha ctr-1=-5%
COc1ccc(S(=O)(=O)N[C@@H]2C=C[C@@H](CC(=O)N3CCN(c4ccccc4)CC3)O[C@H]2CO)cc1 | . | 0 | . | . | . | .
CC1=NN(c2ccc(Cl)c(C(=O)O)c2)C(=O)C1 | -1 | 30 | -8 | 0 | 16 | .
C[C@@H]1CN([C@@H](C)CO)S(=O)(=O)c2ccc(/C=C/c3ccccc3)cc2O[C@H]1CN(C)C(=O)c1ccncc1 | . | 0 | . | . | . | .
O=C(Nc1ccc2c(c1)OCO2)c1ccc2c(c1)OCO2 | 2 | 52* | -6 | 3 | -1 | . | ARNT Alpha ctr-1=-17%
C[C@@H]1CCCCO[C@@H](CN(C)S(=O)(=O)c2cn(C)cn2)[C@@H](C)CN([C@@H](C)CO)C(=O)c2cc(NS(=O)(=O)c3ccccc3)ccc2O1 | . | -7 | . | . | . | .
Cc1cccc(CNC(=O)c2cc(-c3ccccc3)on2)c1 | . | . | . | . | . | . | ARNT Alpha ctr-1=47µM*
